Results as given in PubChem BioAssay (NCATS).
Results filed as inconclusive are left out. Activity calls are given as the source filed them. Calls come from the whole dose curve; as a rule, active = well fitted curve in the direction sought with a large enough effect; inconclusive = small, poorly fitted or top-dose-only effect, or another doubt; inactive = no such curve, though single readings can be large; an effect the other way counts as inactive or inconclusive.

Legend:
[1] = target: Protein phosphatase 1D (Homo sapiens) (UniProt O15297); experiment: RapidFire Mass Spectrometry qHTS Assay for Modulators of WT P53-Induced Phosphatase 1 (WIP1) (AID 1347424);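 note: amount of dephosphorylated VEPPL-S-QETFS peptide product formed by WIP1; series mostly up to about 63 µM; plate controls were DMSO wells for no effect and GSK830371 inhibitor control at 10 µM for full effect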
Procedure, shortened: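 10 nM WIP1 + cpd, 1 h RT; + 2 uM VEPPL-pS-QETFS, 5 min RT; stop 0.5% formic acid; labelled product standard 1 uM; RapidFire MS. Buffer 50 mM Tris pH 7.5, 30 mM MgCl2, 1 mM TCEP.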

[2] = target: Protein phosphatase 1D (Homo sapiens) (UniProt O15297); experiment: Rhodamine-PBP qHTS Assay for Modulators of WT P53-Induced Phosphatase 1 (WIP1) (AID 1347425); note: % of control where 0% means no effect
Procedure, shortened: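 Steps: enzyme with Rh-PBP sensor and compounds, room-temperature incubation of 1 hr, baseline read, addition of VEPPL-pS-QETFS (10 uM final), kinetic fluorescence reads at 525/598 nm. Activity equals final minus baseline signal.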

[3] = Primary qHTS for inhibitors of La Crosse Virus (LACV) - induced cell death in SH-SY5Y cells (AID 1508616);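 note: top concentration of the series differs between compounds; 0% = infected DMSO wells and 100% = uninfected DMSO wells; higher means more rescue of cells from virus-induced death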
Procedure, shortened: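 SH-SY5Y cells (6000/well) plated 24 h, then given compounds by pin transfer and LACV at 0.01 MOI for 6 days at 37C. Viability measured by ATPLite luminescence, normalized to infected DMSO and uninfected DMSO.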

[4] = target: Calcium and integrin-binding protein 1 (Homo sapiens) (UniProt Q99828); experiment: Primary qHTS for Identification of Calcium Integrin Binding Protein 1 (CIB1) Competitor (AID 1508620);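 note: GST tagged CIB1 binding a fluorescein labelled alphaIIb integrin peptide tracer; top concentration of the series differs between compounds; % is set by controls: 0 for no effect and ±100 for the full control effect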
Procedure, shortened: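 CIB1-GST (1 uM final) and compound incubated 15 min at room temperature before adding FITC-alphaIIb peptide tracer (100 nM final). Competition for binding read by fluorescence polarization (ex 480, em 540) after another 15 min at room temperature.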

Calcium and integrin-binding protein 1 (Homo sapiens), sequence (Q99828 whole entry, looked up): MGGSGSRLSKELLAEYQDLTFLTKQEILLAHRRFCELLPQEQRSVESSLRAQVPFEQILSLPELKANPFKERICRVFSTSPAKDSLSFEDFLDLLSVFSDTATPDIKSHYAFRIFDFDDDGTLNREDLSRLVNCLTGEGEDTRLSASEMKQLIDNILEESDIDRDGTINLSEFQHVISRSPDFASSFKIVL
Protein phosphatase 1D (Homo sapiens), sequence (O15297 whole entry, looked up): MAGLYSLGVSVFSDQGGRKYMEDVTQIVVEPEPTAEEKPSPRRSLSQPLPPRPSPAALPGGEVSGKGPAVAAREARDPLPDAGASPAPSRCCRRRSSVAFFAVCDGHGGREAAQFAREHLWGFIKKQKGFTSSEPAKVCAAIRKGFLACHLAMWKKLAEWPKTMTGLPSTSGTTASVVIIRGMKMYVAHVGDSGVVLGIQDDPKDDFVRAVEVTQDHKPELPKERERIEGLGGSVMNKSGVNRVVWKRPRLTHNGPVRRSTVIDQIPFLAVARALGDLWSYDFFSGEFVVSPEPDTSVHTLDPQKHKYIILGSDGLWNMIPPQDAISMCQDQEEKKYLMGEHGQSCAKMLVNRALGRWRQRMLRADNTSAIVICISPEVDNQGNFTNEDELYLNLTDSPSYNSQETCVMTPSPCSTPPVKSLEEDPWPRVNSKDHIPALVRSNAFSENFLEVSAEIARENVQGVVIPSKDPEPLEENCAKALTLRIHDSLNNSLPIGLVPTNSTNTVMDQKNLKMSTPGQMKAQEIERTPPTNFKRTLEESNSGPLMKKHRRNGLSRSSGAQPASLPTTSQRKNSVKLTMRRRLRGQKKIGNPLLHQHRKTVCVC

CCCCC(=O)OCC(=O)[C@H]1[C@H](C)C[C@H]2[C@@H]3C[C@H](F)C4=CC(=O)C=C[C@]4(C)[C@@]3(F)[C@@H](O)C[C@@]21C
inactive: Potency [1] | outcome [2] | outcome [3] | Potency [4]

O=C1NCCN1CCN1CCC(c2cn(-c3ccc(F)cc3)c3ccc(Cl)cc23)CC1
inactive: Potency [1] | outcome [2] | outcome [3] | Potency [4]

C[C@@H]1CCC[C@H](C)N1CCCC(O)(c1ccccc1)c1ccccn1 (stereo partly specified)
inactive: Potency [1] | outcome [2] | outcome [3] | Potency [4]

Cc1cccc(C)c1NC(=O)c1cc(S(N)(=O)=O)c(Cl)cc1O
inactive: Potency [1] | outcome [2] | outcome [3] | Potency [4]

CCCCCCCCCCCCCCCC[n+]1ccccc1
inactive: Potency [1] | outcome [2]

N#C/C(=C1/SC[C@@H](c2ccc(Cl)cc2Cl)S1)n1ccnc1
inactive: Potency [1] | outcome [3] | Potency [4]

CC(NCCC(c1ccccc1)c1ccccc1)c1ccccc1 (stereo unspecified)
inactive: Potency [1] | outcome [2] | outcome [3] | Potency [4]

CCCC(=O)O[C@]1(C(=O)COC(=O)CC)CC[C@H]2[C@@H]3CCC4=CC(=O)CC[C@]4(C)[C@H]3[C@@H](O)C[C@@]21C
inactive: Potency [1] | outcome [2] | outcome [3] | Potency [4]

C[C@H]1C[C@@H]2[C@H]([C@@H](O)C[C@@]3(C)[C@H]2CC[C@]3(O)C(=O)CO)[C@@]2(C)C=CC(=O)C=C12
inactive: Potency [1] | outcome [2] | outcome [3]

CC1CN(c2cc3c(cc2F)c(=O)c(C(=O)O)cn3-c2ccc(F)cc2F)CCN1 (stereo unspecified)
inactive: activity change, negative = inhibition [1] -2.72% [at 6.17 µM] | activity change, negative = inhibition [2] 0.0772% [at 4.81 µM] | activity change [3] -2.85% [at 0.431 µM] | Potency [4]
